# The whole screen tested about 5,500 compounds, of which about 2,000 (36%) were called active. About 18% were inconclusive and are not listed. This is one part of the list. Unmarked numbers belong to inactive results. No stated cut-off is given here; in the data, active means normalized growth mostly below about 0.91 (no sharp cut-off); inconclusive means no clear call, values can overlap the other calls; inactive means mostly above about 0.92.
# Experiment: chemical genetic growth profiling, strain panel (AID 1159580);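 further: tested at 20 µM; growth read once vehicle control cultures reached saturation at 30 °C; 1 = growth at the plate median or of vehicle wells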
# Conditions: growth OD
# [1] = S. cerevisiae deletion strains, locus YAL013W, strain DEP1, stronger effect = lower value
# [2] = S. cerevisiae deletion strains, locus YBR229C, strain ROT2, stronger effect = lower value
# [3] = S. cerevisiae deletion strains, locus YCL061C, strain MRC1, stronger effect = lower value
# [4] = S. cerevisiae deletion strains, locus YDL101C, strain DUN1, stronger effect = lower value
# [5] = S. cerevisiae deletion strains, locus YDL134C, strain PPH21, stronger effect = lower value
# [6] = S. cerevisiae deletion strains, locus YDR150W, strain NUM1, stronger effect = lower value
# [7] = S. cerevisiae deletion strains, locus YEL061C, strain CIN8, stronger effect = lower value
# [8] = S. cerevisiae deletion strains, locus YGR078C, strain PAC10, stronger effect = lower value
# [9] = S. cerevisiae deletion strains, locus YHR030C, strain SLT2, stronger effect = lower value
# [10] = S. cerevisiae deletion strains, locus YHR087W, strain rtc3, stronger effect = lower value
# [11] = S. cerevisiae deletion strains, locus YJL187C, strain SWE1, stronger effect = lower value
# [12] = S. cerevisiae deletion strains, locus YJR043C, strain POL32, stronger effect = lower value
# [13] = S. cerevisiae deletion strains, locus YJR075W, strain HOC1, stronger effect = lower value
# [14] = S. cerevisiae deletion strains, locus YKL190W, strain CNB1, stronger effect = lower value
# [15] = S. cerevisiae deletion strains, locus YLR039C, strain RIC1, stronger effect = lower value
# [16] = S. cerevisiae deletion strains, locus YLR058C, strain SHM2 (second series), stronger effect = lower value
# [17] = S. cerevisiae deletion strains, locus YLR085C, strain ARP6, stronger effect = lower value
# [18] = S. cerevisiae deletion strains, locus YLR262C, strain YPT6, stronger effect = lower value
# [19] = S. cerevisiae deletion strains, locus YML094W, strain GIM5, stronger effect = lower value
# [20] = S. cerevisiae deletion strains, locus YMR219W, strain ESC1, stronger effect = lower value
# [21] = S. cerevisiae deletion strains, locus YMR263W, strain SAP30, stronger effect = lower value
# [22] = S. cerevisiae deletion strains, locus YNL153C, strain GIM3, stronger effect = lower value
# [23] = S. cerevisiae deletion strains, locus YNL298W, strain CLA4 (second series), stronger effect = lower value
# [24] = S. cerevisiae deletion strains, locus YNL322C, strain KRE1, stronger effect = lower value
# [25] = S. cerevisiae deletion strains, locus YNR030W, strain Alg12, stronger effect = lower value
# [26] = S. cerevisiae deletion strains, locus YOL006C, strain TOP1, stronger effect = lower value
# [27] = S. cerevisiae deletion strains, locus YPL055C, strain LGE1, stronger effect = lower value
# [28] = S. cerevisiae deletion strains, locus YPL241C, strain CIN2, stronger effect = lower value
# [29] = S. cerevisiae deletion strains, locus YPR135W, strain CTF4, stronger effect = lower value
# [30] = S. cerevisiae deletion strains, locus YMR307W, strain GAS1, stronger effect = lower value
# [31] = S. cerevisiae deletion strains, locus YNL128W, strain TEP1, stronger effect = lower value
smiles,measurement,setting,value
N#Cc1cnn(-c2ccccc2)c1-n1cccc1,normalized growth,[1],0.976
same,normalized growth,[2],0.988
same,normalized growth,[3],0.959
same,normalized growth,[4],1.01
same,normalized growth,[5],0.999
same,normalized growth,[6],0.873
same,normalized growth,[7],1.02
same,normalized growth,[8],0.974
same,normalized growth,[9],0.626 (active)
same,normalized growth,[10],1.02
same,normalized growth,[11],0.976
same,normalized growth,[12],0.978
same,normalized growth,[13],0.988
same,normalized growth,[14],0.985
same,normalized growth,[15],0.859
same,normalized growth,[16],0.974
same,normalized growth,[17],0.933
same,normalized growth,[18],0.883
same,normalized growth,[19],0.984
same,normalized growth,[20],0.981
same,normalized growth,[21],0.964
same,normalized growth,[22],0.994
same,normalized growth,[23],0.967
same,normalized growth,[24],0.989
same,normalized growth,[25],0.956
same,normalized growth,[26],0.938
same,normalized growth,[27],0.969
same,normalized growth,[28],0.953
same,normalized growth,[29],0.82
O=C(O)c1cnn(-c2ccccc2)c1C(F)(F)F,normalized growth,[1],1.01
same,normalized growth,[2],0.988
same,normalized growth,[3],0.995
same,normalized growth,[4],0.998
same,normalized growth,[6],1.02
same,normalized growth,[7],0.996
same,normalized growth,[8],0.99
same,normalized growth,[9],1.01
same,normalized growth,[10],0.98
same,normalized growth,[11],0.993
same,normalized growth,[12],0.992
same,normalized growth,[13],1.02
same,normalized growth,[15],1.03
same,normalized growth,[16],1.01
same,normalized growth,[17],1.05
same,normalized growth,[18],0.955
same,normalized growth,[19],1.02
same,normalized growth,[20],1
same,normalized growth,[21],0.989
same,normalized growth,[30],0.979
same,normalized growth,[31],1.01
same,normalized growth,[22],0.984
same,normalized growth,[23],1.01
same,normalized growth,[24],0.999
same,normalized growth,[25],1.01
same,normalized growth,[26],1.04
same,normalized growth,[27],1.04
same,normalized growth,[28],1.01
same,normalized growth,[29],1
CC1(O)/C=C/C=C(\CO)C2CC(C)(C)C2(O)CC1 (centres undefined),normalized growth,[1],1.02
same,normalized growth,"S. cerevisiae deletion strains, locus YBR021W, strain FUR4, stronger effect = lower value",1.02
same,normalized growth,[2],1.01
same,normalized growth,"S. cerevisiae deletion strains, locus YCL029C, strain bik1, stronger effect = lower value",1
same,normalized growth,"S. cerevisiae deletion strains, locus YDL035C, strain GPR1, stronger effect = lower value",1.01
same,normalized growth,"S. cerevisiae deletion strains, locus YDL074C, strain BRE1, stronger effect = lower value",1.03
same,normalized growth,[4],1.02
same,normalized growth,[5],1.02
same,normalized growth,"S. cerevisiae deletion strains, locus YDL185W, strain tfp1, stronger effect = lower value",1
same,normalized growth,"S. cerevisiae deletion strains, locus YDL192W, strain arf1, stronger effect = lower value",1
same,normalized growth,"S. cerevisiae deletion strains, locus YDR101C, strain arx1, stronger effect = lower value",0.976
same,normalized growth,[6],1.02
same,normalized growth,"S. cerevisiae deletion strains, locus YDR162C, strain NBP2, stronger effect = lower value",1.04
same,normalized growth,"S. cerevisiae deletion strains, locus YDR318W, strain mcm21, stronger effect = lower value",0.993
same,normalized growth,"S. cerevisiae deletion strains, locus YDR388W, stronger effect = lower value",0.998
same,normalized growth,"S. cerevisiae deletion strains, locus YDR502C, strain sam2, stronger effect = lower value",1.01
same,normalized growth,[7],1.01
same,normalized growth,"S. cerevisiae deletion strains, locus YER110C, stronger effect = lower value",0.998
same,normalized growth,"S. cerevisiae deletion strains, locus YER155C, strain BEM2, stronger effect = lower value",1
same,normalized growth,"S. cerevisiae deletion strains, locus YER167W, strain BCK2, stronger effect = lower value",1.02
same,normalized growth,"S. cerevisiae deletion strains, locus YGL078C, strain dbp3, stronger effect = lower value",1
same,normalized growth,"S. cerevisiae deletion strains, locus YGL086W, strain mad1, stronger effect = lower value",1
same,normalized growth,"S. cerevisiae deletion strains, locus YGL248W, strain PDE1, stronger effect = lower value",1.01
same,normalized growth,[8],1.02
same,normalized growth,"S. cerevisiae deletion strains, locus YGR135W, strain pre9, stronger effect = lower value",0.999
same,normalized growth,"S. cerevisiae deletion strains, locus YGR229C, strain SMI1, stronger effect = lower value",1.02
same,normalized growth,"S. cerevisiae deletion strains, locus YGR252W, strain gcn5, stronger effect = lower value",0.956
same,normalized growth,[9],1
same,normalized growth,"S. cerevisiae deletion strains, locus YHR079C, strain IRE1 (second series), stronger effect = lower value",1
same,normalized growth,"S. cerevisiae deletion strains, locus YHR094C, strain hxt1, stronger effect = lower value",1.01
same,normalized growth,"S. cerevisiae deletion strains, locus YHR129C, strain ARP1, stronger effect = lower value",1.01
same,normalized growth,"S. cerevisiae deletion strains, locus YHR200W, strain rpn10, stronger effect = lower value",1
same,normalized growth,"S. cerevisiae deletion strains, locus YIL066C, strain RNR3, stronger effect = lower value",1.01
same,normalized growth,"S. cerevisiae deletion strains, locus YIL073C, strain SPO22, stronger effect = lower value",1.02
same,normalized growth,"S. cerevisiae deletion strains, locus YIL125W, strain kgd1, stronger effect = lower value",0.998
same,normalized growth,"S. cerevisiae deletion strains, locus YIR030C, strain dcg1, stronger effect = lower value",1.01
same,normalized growth,"S. cerevisiae deletion strains, locus YJL095W, strain BCK1, stronger effect = lower value",1
same,normalized growth,"S. cerevisiae deletion strains, locus YJL134W, strain LCB3, stronger effect = lower value",1.01
same,normalized growth,"S. cerevisiae deletion strains, locus YJL168C, strain set2, stronger effect = lower value",1
same,normalized growth,"S. cerevisiae deletion strains, locus YJL187C, strain SWE1 (second series), stronger effect = lower value",1.02
same,normalized growth,[12],0.995
same,normalized growth,[13],1.01
same,normalized growth,"S. cerevisiae deletion strains, locus YKL009W, strain mrt4, stronger effect = lower value",0.991
same,normalized growth,"S. cerevisiae deletion strains, locus YKL068W, stronger effect = lower value",1.01
same,normalized growth,"S. cerevisiae deletion strains, locus YKL085W, strain MDH1 (second series), stronger effect = lower value",1.02
same,normalized growth,"S. cerevisiae deletion strains, locus YKL085W, strain MDH1, stronger effect = lower value",1.02
same,normalized growth,[14],1.01
same,normalized growth,"S. cerevisiae deletion strains, locus YKR001C, strain vps1, stronger effect = lower value",1
same,normalized growth,[15],0.977
same,normalized growth,"S. cerevisiae deletion strains, locus YLR058C, strain SHM2, stronger effect = lower value",1.01
same,normalized growth,"S. cerevisiae deletion strains, locus YLR102C, strain apc9, stronger effect = lower value",1
same,normalized growth,[18],1.05
same,normalized growth,"S. cerevisiae deletion strains, locus YLR268W, strain sec22, stronger effect = lower value",0.986
same,normalized growth,"S. cerevisiae deletion strains, locus YLR330W, strain CHS5, stronger effect = lower value",1.01
same,normalized growth,"S. cerevisiae deletion strains, locus YLR342W, strain FKS1 (second series), stronger effect = lower value",1.02
same,normalized growth,"S. cerevisiae deletion strains, locus YLR371W, strain rom2, stronger effect = lower value",1
same,normalized growth,"S. cerevisiae deletion strains, locus YLR418C, strain cdc73, stronger effect = lower value",0.989
same,normalized growth,"S. cerevisiae deletion strains, locus YML016C, strain PPZ1, stronger effect = lower value",1.01
same,normalized growth,"S. cerevisiae deletion strains, locus YML032C, strain rad52, stronger effect = lower value",0.979
same,normalized growth,"S. cerevisiae deletion strains, locus YML124C, strain tub3, stronger effect = lower value",1
same,normalized growth,"S. cerevisiae deletion strains, locus YMR078C, strain ctf18, stronger effect = lower value",1.01
same,normalized growth,"S. cerevisiae deletion strains, locus YMR223W, strain ubp8, stronger effect = lower value",0.994
same,normalized growth,[21],1.02
same,normalized growth,[30],1.02
same,normalized growth,"S. cerevisiae deletion strains, locus YNL067W, strain RPL9B, stronger effect = lower value",1.01
same,normalized growth,[31],1.03
same,normalized growth,[22],1.02
same,normalized growth,"S. cerevisiae deletion strains, locus YNL233W, strain BNI4, stronger effect = lower value",1.02
same,normalized growth,"S. cerevisiae deletion strains, locus YNL250W, strain rad50, stronger effect = lower value",1.02
same,normalized growth,"S. cerevisiae deletion strains, locus YNL271C, strain bni1, stronger effect = lower value",0.995
same,normalized growth,"S. cerevisiae deletion strains, locus YNL298W, strain CLA4, stronger effect = lower value",0.993
same,normalized growth,"S. cerevisiae deletion strains, locus YNL307C, strain MCK1, stronger effect = lower value",0.997
same,normalized growth,[24],1.02
same,normalized growth,"S. cerevisiae deletion strains, locus YNR052C, strain pop2, stronger effect = lower value",0.998
same,normalized growth,[26],1.06
same,normalized growth,"S. cerevisiae deletion strains, locus YOL012C, strain htz1",0.828
same,normalized growth,"S. cerevisiae deletion strains, locus YOL147C, strain pex11, stronger effect = lower value",1.01
same,normalized growth,"S. cerevisiae deletion strains, locus YOR061W, strain CKA2, stronger effect = lower value",1.02
same,normalized growth,"S. cerevisiae deletion strains, locus YOR069W, strain VPS5, stronger effect = lower value",1.01
same,normalized growth,"S. cerevisiae deletion strains, locus YOR136W, strain idh2, stronger effect = lower value",0.997
same,normalized growth,"S. cerevisiae deletion strains, locus YOR144C, strain elg1, stronger effect = lower value",0.999
same,normalized growth,"S. cerevisiae deletion strains, locus YOR184W, strain ser1, stronger effect = lower value",0.994
same,normalized growth,"S. cerevisiae deletion strains, locus YOR316C, strain cot1, stronger effect = lower value",1
same,normalized growth,[27],1.05
same,normalized growth,[28],1.02
same,normalized growth,"S. cerevisiae deletion strains, locus YPR119W, strain clb2, stronger effect = lower value",0.992
same,normalized growth,"S. cerevisiae deletion strains, locus YPR141C, strain kar3, stronger effect = lower value",1
same,normalized growth,"S. cerevisiae deletion strains, locus YPR163C, strain tif3, stronger effect = lower value",1
same,normalized growth,"S. cerevisiae deletion strains, locus YPR167C, strain met16, stronger effect = lower value",1.01
same,normalized growth,"S. cerevisiae deletion strains, strain wtn01, stronger effect = lower value",0.995
same,normalized growth,"S. cerevisiae strains, strain wild type, stronger effect = lower value",1.01
